# Compounds with a hit are over-represented: about 3.8% of the library has one in this group of screens.
# MT1-MMP txn act: activates MT1-MMP transcription; HT1080 MT1-MMP promoter luciferase reporter, luminescence, overnight; stronger effect = higher value; AID 750; activation factor at 10 µM; actives 0.16% (n = 86,000);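 active = activation factor of at least 2 for MT1-MMP transcription at 10 µM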
# ERa SRC1 pot: ER-alpha (human) coactivator binding potentiation | P03372 | TR-FRET ERalpha-LBD/SRC-Cy5 coactivator binding, 2 h; 100 = basal binding, no effect | coactivator binding (% of control), % at 25.6 µM | actives 1.3% (n = 86,000); in the data active = activity above about 200%;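 also: binding measured in presence of low estradiol as agonist stimulus; 0% = peptide alone without receptor and 100% = receptor with peptide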
# Target sequence (P03372 whole entry, looked up, the tested form may be a part): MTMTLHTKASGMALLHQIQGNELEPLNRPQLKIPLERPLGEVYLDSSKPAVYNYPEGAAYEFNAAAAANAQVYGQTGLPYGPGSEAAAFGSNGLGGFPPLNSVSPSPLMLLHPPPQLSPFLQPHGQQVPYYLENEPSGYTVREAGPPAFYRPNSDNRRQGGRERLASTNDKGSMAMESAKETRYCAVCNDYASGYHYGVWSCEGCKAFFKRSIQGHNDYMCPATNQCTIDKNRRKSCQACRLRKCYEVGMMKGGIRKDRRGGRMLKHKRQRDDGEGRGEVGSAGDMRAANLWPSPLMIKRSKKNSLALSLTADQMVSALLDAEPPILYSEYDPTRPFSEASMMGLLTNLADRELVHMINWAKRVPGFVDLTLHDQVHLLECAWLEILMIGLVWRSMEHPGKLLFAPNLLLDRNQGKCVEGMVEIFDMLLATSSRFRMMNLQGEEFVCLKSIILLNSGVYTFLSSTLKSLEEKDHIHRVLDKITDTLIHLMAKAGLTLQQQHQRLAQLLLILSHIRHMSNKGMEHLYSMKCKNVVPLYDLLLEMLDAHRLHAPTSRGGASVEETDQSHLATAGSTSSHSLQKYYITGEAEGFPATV
# DAT uptake mod: modulates human dopamine transporter uptake under cocaine. Q01959. LLC-PK1 hDAT cells, [14C]-dopamine uptake with cocaine IC80; actives deviate in either direction. B-score at 10 µM. actives 1.3% (n = 110,000);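 active = Z score or B-score, a plate-position-corrected score, falls beyond the plate's 99.7% confidence bounds, in either direction; inactive = both scores lie inside the 99.7% bounds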;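 also: scored against the spread of the other compound wells on the same plate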
# ERb coact inh: ER-beta (human) coactivator binding inhibition; Q92731; TR-FRET ER-beta LBD / SRC1-Cy5 peptide binding; receptor agonist-loaded with 1 µM estradiol; inhibition, % at 25.6 µM; actives 1.3% (n = 86,000); AID 633;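 active = compounds whose percent inhibition of the receptor-coactivator binding signal exceeds about 50% in the single-dose screen, limit read from the data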;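 also: 0% = receptor plus peptide wells without compound and 100% = peptide-only wells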
# ERa SRC1 inh: blocks coactivator binding to human estrogen receptor alpha | AID 629 | TR-FRET ER-alpha LBD / SRC-1 peptide, estradiol-bound | inhibition, % at 25.6 µM | actives 1.7% (n = 86,000); in the data active = inhibition above about 50%;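 also: 0% = receptor plus peptide control and 100% = peptide only without receptor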
# * hit, by the source's call; · = no result given; [ ] = remark or other dose.
SMILES,MT1-MMP txn act,ERa SRC1 pot,DAT uptake mod,ERb coact inh,ERa SRC1 inh
COc1ccccc1N(CC(=O)NCc1ccccc1)C(=O)CCC(=O)Nc1cc(C)ccn1,·,92,2.5*,16,17
O=C(Nc1cc(C(F)(F)F)ccc1N1CCOCC1)C1Cc2ccccc2CN1C(=O)c1ccco1 (stereo not drawn),1.2,14,-0.33,55*,91*[fluorescence artefact?]
CCOc1ccccc1NC(=O)N1CCC(NC(=O)c2cccc(C)c2)CC1,1.1,108,1.2,65*[fluorescence artefact?],63*[fluorescence artefact?]
COCCSc1ccccc1C(=O)Nc1cc(C)on1,1,62,0.013,96*[fluorescence artefact?],-36
Cc1nnc(NC(=O)c2cccc(NC(=O)C(C)C)c2)s1,1.2,105,-7*,-7,-4
CCOC(=O)CN1C(=O)N[C@@H](c2cccc(F)c2)C(C(=O)OC)=C1C,·,·,0.056,·,·
Cc1nnc(SCc2ccc(F)cc2)n1NC/C=C/c1ccccc1,·,·,1.4,·,·
CCOC(=O)c1oc2ccccc2c1NC(=O)c1cccc(OC)c1,1.1,118,0.16,-10,-11
CCC(=O)Nc1nonc1-c1nc2ccccc2n1Cc1cccc2ccccc12,0.8,204*[fluorescence artefact?],-0.072,21,19
CCC(=O)Nc1nonc1-c1nc2ccccc2n1Cc1ccccc1,·,113,0.88,3,19
COc1ccc(C(=O)NC(Cc2ccccc2)c2ccc3c(c2)OCCCO3)cc1 (stereo not drawn),·,·,-0.28,·,·
Cc1ccccc1NC(=S)NC(NC(=O)COc1ccccc1)C(Cl)(Cl)Cl (stereo not drawn),·,·,-1.1,·,·
COC(=O)c1[nH]c2ccc(C)cc2c1NC(=O)CN1CCN(c2ccccc2)CC1,1,106,1.9,3,7
COC(=O)C1C(=O)C2=C(CC1C)NC(C)=C(C(=O)OC(C)C)C2c1ccc(C)o1 (stereo not drawn),1,91,0.24,1,1
COc1ccc(-c2nc(C#N)c(N3CCC(C(N)=O)CC3)o2)cc1,1.2,91,-0.39,-13,-4
COCCNC(=O)c1c(N)n(/N=C/c2cccs2)c2nc3ccccc3nc12,1.1,30,1.1,50,68*
Fc1ccc(Cn2cnc3ccccc32)cc1,1.1,97,-0.23,-11,4
COC(=O)c1sc(NC(=O)CSc2nc3cccnc3n2C2CCCCC2)nc1C,1.1,81,-1.1,61*[fluorescence artefact?],72*[fluorescence artefact?]
Cc1cc(NC(=O)c2cn(C3CCCCC3)c(=O)c3c2c2ccccc2n3C)no1,1,200*[fluorescence artefact?],0.31,21,5
CCN(CC)S(=O)(=O)c1ccc(C(=O)NCc2cccs2)cc1,·,·,1.6,·,·
COc1cc(C(=O)Nc2cc(C)ccn2)cc(OC)c1OC,1.1,90,0.24,4,-6
C#Cc1ccc(C(=O)Nc2cc(C(N)=O)ccc2N2CCOCC2)cc1,1.2,58,-0.19,40,69*[fluorescence artefact?]
O=C(c1cc(C2CC2)nc2ccc(Br)cc12)N1N=C(C(F)F)CC1(O)C(F)F (stereo not drawn),1.1,84,0.076,-3,12
COc1ccc(-c2nnc(SCc3ccccc3F)o2)cc1,1.6,100,-0.073,-4,-1
COc1cc(C(=O)Nc2ccc(-c3nc4cc(C)ccc4o3)c(O)c2)cc(OC)c1OC,1,246*,-0.57,16,11
SMILES,MT1-MMP txn act,ERa SRC1 pot,DAT uptake mod,ERb coact inh,ERa SRC1 inh
CCOc1cccc2cc(-c3cn4cc(C)ccc4n3)c(=O)oc12,0.3,126,-0.4,50*,81*
C=CCn1nnnc1SCC(=O)Nc1cccc(OC)c1,1,108,-0.41,0,3
CSc1nnc2c3ccccc3n(Cc3ccccc3)c2n1,1,129,-0.55,3,9
CCOC(=O)c1cc(C#N)c(SCC(=O)c2cc(C#N)c(SC)nc2C)nc1C,1.1,288*,·,32,35
O=C(Nc1ccc(O)cc1C(=O)O)c1ccc2c(c1)C(=O)N(Cc1ccco1)C2=O,1.2,34,0.14,54*,49
CCOC(=O)N1CCN(S(=O)(=O)c2cc(OCC)ccc2OCC)CC1,1,139,0.55,-6,-3
COc1ccc(-c2c3c(=O)n(C)c(=O)n(C)c3cn2Cc2cccnc2)cc1,1.4,97,-8.7*,-11,-5
CCOC(=O)C1Cc2ccccc2CN1 (stereo not drawn),1.1,102,0.042,57*[fluorescence artefact?],-5
O=c1c2cnn(-c3ccccc3)c2nnn1Cc1ccccn1,1.3,113,2.7*,-17,-11
Cc1oc2c(O)c(O)ccc2c(=O)c1-c1cnn(-c2ccccc2)c1,·,·,0.47,·,·
CCCCN(CCCNC(=O)c1ccc2nc(N3CCOCC3)sc2c1)Cc1ccccc1,1.2,98,2.6*,-8,-2
COc1ccc(NC(=O)CSc2nc(N)c(C#N)cc2C#N)cc1,·,·,0.23,·,·
O=c1cc(-c2ccccc2)nc2n1Cc1ccccc1-2,·,75,-0.36,55*[fluorescence artefact?],34
COc1ccc(OC)c(C2/C(=C(/O)c3ccc(C)cc3)C(=O)C(=O)N2Cc2ccco2)c1 (stereo not drawn),1,85,·,9,96*[fluorescence artefact?]
O=C1CC(N2CCN(c3ccc(C(=O)c4ccc(F)cc4)cc3)CC2)C(=O)N1 (stereo not drawn),1.1,221*,0.84,5,-4
NC(=O)c1c(NC(=O)CSc2nnc(-c3ccccc3)n2CC2CCCO2)sc2c1CCC2 (stereo not drawn),1.1,109,2.7*,4,6
COc1ccc([N+](=O)[O-])cc1NC(=S)NC(NC(=O)C(c1ccccc1)c1ccccc1)C(Cl)(Cl)Cl (stereo not drawn),·,·,-1.7,·,·
N#Cc1cn(-c2ccccc2)nc1-c1ccc2c(c1)OCCO2,1.5,138,-0.75,2,4
COc1cc2c(cc1NC(=O)CC1SC(N3CCCC3)=NC1=O)oc1ccccc12 (stereo not drawn),1.1,163,-8.3*,28,35
CCOC(=O)C1=C(C)NC(C)=C(C(=O)OCC)C1c1sccc1C,·,·,0.68,·,·
Cc1nnc(NCc2ccncc2)c2ccccc12,1.1,179,0.48,50*[fluorescence artefact?],60*[fluorescence artefact?]
O=C(N/N=C/c1ccncc1)/C(=C/c1ccccc1)NC(=O)c1ccccc1,·,·,-0.12,·,·
CCOC(=O)C1=C(C)N(CCCC(=O)O)C(=O)NC1c1ccccc1OS(=O)(=O)c1ccc([N+](=O)[O-])cc1 (stereo not drawn),1.1,·,-0.07,·,·
CCOC(=O)C1=C(C)OC(N)=C(C#N)C1c1c(C)nn(-c2ccccc2)c1Cl (stereo not drawn),1,82,-7.4*,4,0
Cn1c(-c2ccc(C=O)s2)nc2c3ccccc3c3ccccc3c21,1.2,364*[fluorescence artefact?],1,-1,32
Cc1cc(SCC(=O)NC(=O)NCc2ccco2)nc2ccccc12,0.9,127,0.1,5,9

# Bioassay records as filed in PubChem.
